One assay has as its target Albumin (Bos taurus) (UniProt P02769). Put plainly: compounds binding labelled BSA control protein – biochemical, small-molecule microarray, Alexa647 label, 635/667 nm fluorescence, artefact control for SMM control protein annotation, profiling panel (AID 1118).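 Note: score merges 667 nm emission intensity and signal-to-noise per printed compound spot.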 The settings on record: BSA-A647 binding, fluorescence 635 nm, higher = more signal.
Assay [1] in a line: probe aXIP binding to arrayed compounds – biochemical, NeuroSMM set, 635/667 nm fluorescence, primary screen (AID 1119).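 Note: probe is the protein aXip251-270 applied at 1 µg/mL to compound-printed slides; binding of probe to printed compounds measured as 667 nm fluorescence plus signal to noise.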 The settings on record: small-molecule microarray, higher = more signal, called active from +8 up or from −8 down.
Assay [2] can be described thus: probe aNOTCH3 binding on compound microarray – biochemical, small-molecule microarray, 635/667 nm fluorescence, primary screen (AID 1120).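 Note: probe is a biotin-tagged antibody raised against NOTCH3 rather than NOTCH3 protein; score merges spot fluorescence near 667 nm with spot signal to noise.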 The settings on record: higher = more signal.
The nature of assay [3]: probe aNOTCH2 binding on compound microarray – biochemical, small-molecule microarray, 635/667 nm fluorescence, primary screen (AID 1121).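 Note: score merges feature fluorescence read at 667 nm with its signal to noise.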 The settings on record: higher = more signal.
In assay [4] the target is Carbonic anhydrase 2 (Homo sapiens) (UniProt P00918). Put plainly: compounds binding carbonic anhydrase 2 – biochemical, small-molecule microarray, Alexa647-labelled CAII, profiling panel (AID 1122). Conditions: CAII-A647 binding fluorescence, higher = more signal.
A short description of assay [5]: COS7 lysate on small-molecule microarray, probe aHis, 635 nm (AID 1123).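 Note: z-score combines 667nm fluorescence intensity with signal-to-noise per printed compound spot.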 The settings on record: COS7 cell lysate, fluorescence, higher = more signal.
The nature of assay [6]: probe aLAP1 signal on lysate-treated microarray – cell lysate, small-molecule microarray, COS7 lysate, primary screen (AID 1124).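 Note: lysate comes from COS7 cells expressing LAP1 and is applied at 0.3 µg/mL; score merges spot fluorescence near 667 nm with signal-to-noise over triplicate slides.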 The settings on record: probe aLAP1, fluorescence, higher = more signal.
The subject of the next assay is Sam68 (KHDRBS1). The experiment in a line: compounds binding KHDRBS1 protein – biochemical, small-molecule microarray, 635 nm fluorescence, primary screen (AID 1125).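 Note: score merges 667 nm channel intensity with signal to noise over triplicate slides.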 Conditions: higher = more signal.
Assay [7] concerns Chordin-like protein 2 (CHRDL2). Put plainly: compounds binding chordin-like 2 – biochemical, small-molecule microarray, 635 nm fluorescence, primary screen (AID 1126).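 Note: printed compound slides probed with Chrdl2 protein at 4 µg/mL for 1 h at 4 C; score merges 667 nm emission intensity with signal to noise over three replicate slides.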 Conditions: fluorescence 635 nm, higher = more signal.
Assay [8] deals with Concanavalin-A (Canavalia ensiformis) (UniProt P02866). The experiment in a line: compounds binding concanavalin A lectin – biochemical, small-molecule microarray, Alexa647 label, 635 nm, artefact control for SMM control protein annotation, primary screen (AID 1127).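 Note: z combines 667 nm emission intensity with signal-to-noise across three replicate slides.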 The settings on record: ConA-A647 binding fluorescence, higher = more signal.
Sequence of Concanavalin-A (Canavalia ensiformis) (P02866 whole entry, looked up): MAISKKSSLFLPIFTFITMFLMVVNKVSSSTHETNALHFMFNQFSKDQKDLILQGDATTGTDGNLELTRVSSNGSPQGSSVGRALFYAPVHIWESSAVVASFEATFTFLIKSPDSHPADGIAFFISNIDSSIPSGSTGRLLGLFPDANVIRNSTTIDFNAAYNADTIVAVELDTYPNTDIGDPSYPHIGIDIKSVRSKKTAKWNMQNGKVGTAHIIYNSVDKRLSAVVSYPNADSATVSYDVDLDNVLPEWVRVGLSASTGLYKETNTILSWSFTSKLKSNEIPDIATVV

Active and inactive are the calls of the source.

Sequence of Albumin (Bos taurus) (P02769 whole entry, looked up): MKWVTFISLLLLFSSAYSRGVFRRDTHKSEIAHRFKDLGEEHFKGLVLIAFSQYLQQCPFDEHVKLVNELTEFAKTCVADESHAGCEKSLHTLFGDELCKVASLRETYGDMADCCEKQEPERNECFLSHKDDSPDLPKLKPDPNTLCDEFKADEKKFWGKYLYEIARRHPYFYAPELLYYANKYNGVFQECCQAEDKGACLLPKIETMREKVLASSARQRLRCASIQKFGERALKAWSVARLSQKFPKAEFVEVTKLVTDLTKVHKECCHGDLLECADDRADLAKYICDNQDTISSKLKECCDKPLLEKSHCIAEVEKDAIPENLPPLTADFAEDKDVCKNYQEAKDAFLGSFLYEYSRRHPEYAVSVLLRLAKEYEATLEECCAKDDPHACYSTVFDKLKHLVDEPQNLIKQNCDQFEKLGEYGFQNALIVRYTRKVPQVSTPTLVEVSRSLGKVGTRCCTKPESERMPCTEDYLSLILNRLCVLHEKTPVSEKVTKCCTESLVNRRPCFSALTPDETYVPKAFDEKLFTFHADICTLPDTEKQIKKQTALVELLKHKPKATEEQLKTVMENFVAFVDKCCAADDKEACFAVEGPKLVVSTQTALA

In the case of `CC(C)CON=C1C[C@@H](O)[C@@H](O)[C@@H]2[C@@H]3C(=O)N([C@@H](C)c4ccccc4)C(=O)[C@@H]3CC[C@H]12`, the composite z-score in the assay with Albumin (Bos taurus) was 0.663; in assay [2], 0.0297; in assay [3], -0.0959; in [4], 0.378; in assay [5] it was 0.754; in assay [6], -0.0211. Moreover, the values for the composite z-score (in the assay on Sam68 (KHDRBS1); in assay [7]; in assay [8]) were 1.29, 0.315 and 1.07, respectively. Also, in assay [1], the composite Z-score is 0.0312 (inactive).

As to `CC(C)(C)OC(=O)CC[C@]1(C(=O)NCc2ccccc2)N=C(c2ccc(OCCCO)cc2)O[C@H]1c1ccccc1`, the composite z-score was 0.912 with Albumin (Bos taurus); 0.61 in assay [2]; 0.0216 in assay [3]; 0.735 in [4]; 3.07 in assay [5]; 0.378 in assay [6]. The composite z-score in the assay with Sam68 (KHDRBS1) is 1.3; in [7], -0.672; in [8] it was 1.11. Moreover, the composite Z-score in assay [1] is -0.0089 (inactive).

For the compound `O=C(NN=C1C[C@@H](O)[C@@H](O)[C@@H]2[C@@H]3C(=O)N(c4cccc(Oc5ccccc5)c4)C(=O)[C@@H]3CC[C@H]12)OCc1ccccc1`, the composite z-score was 0.724 with Albumin (Bos taurus); -0.0204 in [2]; -0.204 in assay [3]; -0.0039 in [4]; 1.82 in assay [5]; 0.122 in [6]. Moreover, the composite z-score in the assay on Sam68 (KHDRBS1) was -0.406; in [7] it was 0.0071; in assay [8] it was 0.186. Also, the composite Z-score in assay [1] is -0.558 (inactive).

On to `COC(=O)[C@@]1(Cc2ccc(F)cc2)[C@H]2c3cc(C(=O)N(C)C)n(Cc4ccc(OC)c(OC)c4)c3C[C@H]2CN1C(=O)c1ccccc1`, for which the composite z-score with Albumin (Bos taurus) is 0.378; in [2], 0.194; in [3], 0.265; in assay [4] it was 0.866; in [5], 0.383; in assay [6] it was -0.253. Moreover, the composite z-score with Sam68 (KHDRBS1) was -0.309; in [7] it was 0.106; in assay [8] it was -0.189. The composite Z-score in [1] was 0.206 (inactive).

Take `CO[C@H]1COC(=O)[C@H](C)COC(=O)CC=C[C@@H](C)[C@H](OC)COC(=O)CC=C[C@@H]1C`: the composite z-score is -0.991 in the assay with Albumin (Bos taurus); -0.132 in [2]; -0.164 in [3]; -0.405 in [4]; -0.602 in [5]; -0.142 in assay [6]. Also, the composite z-score was -0.0288 in the assay with Sam68 (KHDRBS1), 1.4 in [7] and 0.184 in assay [8]. Further, the composite Z-score in assay [1] was -0.222 (inactive).

Turning to `COC(=O)[C@@H]1N=C(c2ccc(OCCCO)cc2)O[C@@H]1c1ccccc1N=[N+]=[N-]`, the composite z-score with Albumin (Bos taurus) was 0.731; in [2], 0.149; in [3] it was -0.0534; in assay [4] it was 0.666; in assay [5] it was 1.92; in assay [6], 0.35. For the same compound, the composite z-score in the assay with Sam68 (KHDRBS1) was 1.05; in assay [7], -0.456; in [8] it was 0.928. Besides, in [1], the composite Z-score was -0.384 (inactive).

As to `CC[C@@H](c1ccccc1)n1c(=O)n2n(c1=O)[C@H]1[C@H](O)[C@@H]3O[C@@H]3C(=NOCC(C)C)[C@H]1CC2`, the composite z-score was -0.231 with Albumin (Bos taurus); -0.0189 in [2]; -0.0986 in [3]; 0.308 in assay [4]; 0.0644 in assay [5]; 0.422 in assay [6]. The composite z-score in the assay with Sam68 (KHDRBS1) is 0.362; in [7], -0.086; in [8], 0.0275. For the same compound, in assay [1], the composite Z-score is -0.0127 (inactive).

Take `C[C@@H]1CCC2C(=O)N(Cc3ccccc3)C[C@@H](O)CN2[C@H]1c1ccc(Br)cc1` (stereo not given in full): the composite z-score is 0.33 with Albumin (Bos taurus); -0.0362 in assay [2]; -0.176 in [3]; 0.375 in [4]; 0.669 in assay [5]; -0.0066 in assay [6]. Also, the composite z-score was determined as 0.621 in the assay on Sam68 (KHDRBS1), 0.374 in assay [7] and 0.646 in [8]. Besides, the composite Z-score in assay [1] is 0.0923 (inactive).

As for `C=CC[C@@H]1C=C[C@H](ON=Cc2ccc(C(=O)N3[C@H](c4ccc(C)cc4)[C@@H](C)CC[C@H]3C(=O)OC)cc2)[C@@H](CO)O1`, the composite z-score in the assay with Albumin (Bos taurus) was 0.36; in [2] it was -0.0971; in [3], -0.132; in assay [4], -0.0234; in assay [5] it was 0.556; in assay [6], 0.116. Also, the composite z-score in the assay on Sam68 (KHDRBS1) is 0.632; in assay [7], 0.714; in [8], -0.404. For the same compound, in [1], the composite Z-score is 0.0811 (inactive).

Take `COCCOC(=O)N1C(=O)[C@@]2(c3cc(C#CC4(O)CCCCCC4)ccc31)[C@H](C(=O)N1CCN(c3ncccn3)CC1)[C@H]1C(=O)O[C@H](c3ccccc3)[C@H](c3ccccc3)N1[C@@H]2c1ccc(OCCO)cc1`: the composite z-score was 0.408 with Albumin (Bos taurus); 0.178 in [2]; -0.112 in [3]; 0.375 in assay [4]; 0.714 in assay [5]; 0.857 in [6]. Moreover, the composite z-score was 1.3 with Sam68 (KHDRBS1), 0.659 in assay [7] and 1.18 in assay [8]. Besides, the composite Z-score in assay [1] is -0.108 (inactive).

For `O=C1[C@H]2[C@H]3[C@H](O)[C@H](O)CC(=NO[C@@H]4O[C@H](CO)[C@@H](O)[C@H](O)[C@H]4O)[C@@H]3CC[C@H]2C(=O)N1Cc1ccccc1`, the composite z-score was -0.0679 with Albumin (Bos taurus); 0.0744 in assay [2]; -0.0623 in [3]; -0.568 in [4]; -0.658 in [5]; 0.0054 in assay [6]. Also, the composite z-score was 0.64 with Sam68 (KHDRBS1), -0.293 in assay [7] and -0.664 in assay [8]. The composite Z-score in [1] was 0.0769 (inactive).
